# According to PubChem BioAssay (NCI):
# Values joined by “and” are separate entries in the source; they are usually repeats but may differ in a detail not shown here. Equal entries are not always repeated. About 83,000 compounds went through this panel and 20% of them were active in at least one assay; those are over-represented in the sample as a whole.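 96-well plates, one dose, 48 hours. Percent growth reported; active if below 10.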 Values without a mark were called inactive. Active and inactive are the calls of the source.
# Experiments:
# Assay in all cases: NCI-60 one-dose screen, 48 h (100 = growth as untreated, 0 = no growth, -100 = all killed)
# Conditions in all cases: 10 µM unless noted
# [1] = test system: T-47D breast
# [2] = test system: BT-549 breast
# [3] = test system: MDA-MB-435 melanoma
# [4] = test system: SW-620 colon
# [5] = test system: MCF7 breast
# [6] = test system: HCT-116 colon
# [7] = test system: HCC-2998 colon
# [8] = test system: KM12 colon
SMILES,growth [1],growth [2],growth [3],growth [4],growth [5],growth [6],growth [7],growth [8]
COc1ccc(C(=O)C(O)c2ccc(OC)cc2)cc1 (centres undefined),103% and 92.8%,109% and 98.9%,117% and 111%,105% and 107%,96.7% and 98.1%,102% and 93%,111% and 108%,110% and 99.8%
O=[N+]([O-])c1cccc(N=Cc2ccccc2)c1,103%,101%,109%,117%,102%,103%,103%,112%
N=C(N)N1CCc2ccccc2C1,86.2% and 101%,84.4% and 103%,96% and 95.6%,94.5% and 88.1%,106% and 104%,94.7% and 102%,83.2% and 99.2%,92.6% and 94%
OC1CCCN(Cc2ccccc2)C1 (centres undefined),94.9%,112%,107%,107%,102%,103%,116%,107%
Cc1cc2ccccc2c2cc3ccccc3cc12,48%,93.7%,100%,90%,33.8%,93.8%,92.5%,82.1%
CCCCCCCCCCCCCCCCC(=O)O,104%,112%,109%,105%,93.9%,101%,96.8%,105%
CCn1c2ccc(N(C)C)cc2c2cc(N(C)C)ccc21,88.2%,96.6%,111%,96.2%,86.4%,101%,99.2%,92.8%
CCOC(=O)c1ccc(N2C(=O)C(Cl)(c3ccccc3)C2c2ccco2)cc1 (centres undefined),30.4%,76.5%,93.4%,77.6%,62.4%,54%,95.8%,83.5%
CCN(CC)CCO/N=C1\CC(c2ccc(OC)c(OC)c2)Oc2ccccc21 (centres undefined),89.4%,94%,100%,90.3%,89.4%,84.1%,109%,103%
CC1(CO)CCCC1NCCNC1CCCC1(C)CO (centres undefined),97.8% and 106%,98.7% and 113%,98.4% and 102%,104% and 101%,94% and 95.3%,88.6% and 102%,99.4% and 118%,122% and 100%
CCCC(=O)OCC(COC(=O)CCC)OC(=O)CCC,85.3%,106%,106%,95.6%,93.9%,98.8%,95.3%,103%
Cc1cccc(Cl)c1N,110%,111%,95.7%,96.9%,99%,113%,102%,110%
Clc1ccc2sc(-c3ccccc3)nc2c1,56.8%,109%,95.4%,72.2%,61.2%,94.9%,103%,104%
CCN(CC)C(CC(=O)c1ccccc1)C(=O)c1ccccc1 (centres undefined),77.8%,102%,99.2%,-7.93% (active),53.2%,92%,108%,109%
CC(=O)Nc1cscc1NC(C)=O,94.4%,90.3%,89.1%,97.6%,94.5%,103%,94.1%,106%
COc1ccc(COC=O)cc1,91.2%,110%,113%,108%,99.3%,99.1%,94.3%,103%
OCCS,92.8%,134%,105%,109%,94.1%,103%,93.9%,103%
Cc1nc2c(=O)[nH]c(=S)[nH]c2[nH]c1=O,112% and 102%,118% and 105%,107% and 102%,105% and 101%,101% and 99.9%,108% and 105%,102% and 106%,109%
